High-throughput results from PubChem.
OTUD3 inh = blocks human OTUD3 ubiquitin-rhodamine cleavage | inhibition, % at 25 µM | Q5T2D3 | purified OTUD3, Ub-rhodamine fluorescence, 2 h | 0.7% of 47,000 active | AID 1645858
USP8 inh = human USP8 deubiquitinase inhibition | P40818 | purified USP8, Ub-rhodamine cleavage fluorescence, 30 min | inhibition, % at 20 µM | 4.2% of 47,000 active
USP10 inh = human USP10 deubiquitinase inhibition; Q14694; purified USP10, Ub-rhodamine fluorescence, 60 min; inhibition, % at 20 µM; 1.1% of 47,000 active
USP7 block = human USP7 deubiquitinase inhibition | Q93009 | purified USP7, Ub-rhodamine cleavage fluorescence | inhibition, % at 20 µM | 0.3% of 47,000 active | AID 1645854
UCHL1 inh = inhibitors of human UCHL1 deubiquitinase; P09936; purified UCHL1, Ub-rhodamine cleavage fluorescence; inhibition, % at 20 µM; 0.2% of 47,000 active; AID 1645859
The depositor's hits bear a star. This is a sample that favours compounds with a hit; in the whole collection about 4.9% have one here. Cut-off read from the data, not from the text of the source: active = inhibition above about 30%; inactive = the rest.

SMILES	OTUD3 inh	USP8 inh	USP10 inh	USP7 block	UCHL1 inh
O=C(O)c1cc(-c2ccc(-c3ccccc3F)o2)nc2ccc(Cl)cc12	-16	-10	6	5	-1
Cc1ccc(NC(=O)N2CCC3(CC2)NC(=O)C(CC(C)C)NC3=O)cc1 (stereo not drawn)	25	21	2	3	1
Cc1ccc(Cl)cc1NC(=O)c1cc(-c2ccccn2)n[nH]1	-8	19	23	17	2
O=C(Cn1c(=O)[nH]c2ccccc2c1=O)NC1CC1	7	0	0	2	0
COc1ccc(Cn2c(CO)cnc2SCC(=O)Nc2ccccc2OC)cc1	10	0	-1	-4	1
COc1ccc2c(c1)CCc1c-2n[nH]c1C(=O)NCCN1CCOCC1	4	1	0	5	1
CC(=O)C1=C(C)Nc2nc3ccccc3n2C1c1cccs1 (stereo not drawn)	20	-1	0	3	2
Nc1cc(OC(=O)c2cccc(F)c2)nn1S(=O)(=O)c1ccccc1	9	-19	4	-16	5
O=C(Cn1cc(C(=O)c2ccccc2)c(=O)c2cc3c(cc21)OCCO3)Nc1ccc(F)cc1	-38	9	12	5	-2
COc1cc2nc(CN3CCN(c4ccccc4F)CC3)[nH]c(=O)c2cc1OC	5	-2	-5	1	1
N#C/C(=C\c1ccc(OCc2cccc(C(=O)O)c2)cc1)c1ccc(F)cc1	8	59*	77*	31*	5
CC(=O)N1CCC2(CC1)N=C(c1ccccc1O)CC(c1ccc(C)cc1)N2 (stereo not drawn)	-8	12	-2	-31	-1
COC(=O)c1ccc2c(=O)n(CCCCCC(=O)NCCC3=CCCCC3)c(=O)[nH]c2c1	7	22	25	13	1
COc1cccc(-c2nc(-c3nnn(-c4ccccc4)c3-c3ccncc3)no2)c1	4	22	8	5	2
COCCN(C(=O)C1CC1)c1nc(-c2ccccc2)cs1	11	31*	4	0	6
COc1ccc(-c2c(-c3ccc(OCCN4CCOCC4)cc3O)n[nH]c2C)cc1OC	-3	55*	-2	-1	0
CCOC(=O)N1CCC(NC(=O)c2cc(C(=O)Nc3ccc(S(=O)(=O)N4CCCCC4)cc3)ccc2CO)CC1	39*	-12	32*	8	6
Cc1cc(C2CC(=O)Nc3c2c(C)nn3-c2nc3ccccc3[nH]2)c(C)s1 (stereo not drawn)	-11	30*	3	1	-1
Cc1cccc(-n2nnc(-c3nc(-c4ccc(Cl)cc4)no3)c2N)c1	-11	12	-2	4	-3
Cc1cc(Cl)ccc1NC(=O)Cc1c(C(=O)O)c(C)cn1C	4	-2	-3	5	3
O=C(NC1(O)C(=O)c2ccccc2C1=O)c1cccc2c1-c1ccccc1C2=O	23	95*	9	-64	22
Cn1c2ccc(F)cc2c2ncn(CCN3CCOCC3)c(=O)c21	7	25	5	5	6
COc1ccc(Nc2nc(C(=O)NCc3ccc4c(c3)OCO4)cc3occc23)cc1	-2	67*	33*	-6	7
CCN(CC)C(=O)CC[C@H]1CNC(=O)[C@@H]2[C@@H](CCN2C2CCCCC2)N1C	6	21	0	2	2
COC(=O)c1cc2c(ccn2C)n1Cc1ccccc1OC	-46	70*	-5	-3	-5
SMILES	OTUD3 inh	USP8 inh	USP10 inh	USP7 block	UCHL1 inh
COC(=O)c1cc2sccc2n1CC(=O)Nc1cccc(SC)c1	2	1	4	5	2
O=C(NC1CC1)c1ccc2c(=O)n3c(nc2c1)CCCC3	6	2	0	3	0
CNc1nc(C2CCCN(S(=O)(=O)c3cc(F)ccc3OC)C2)nc2c1CNCC2 (stereo not drawn)	-9	1	-1	6	-1
COc1ccc(NC(=O)CSc2nnc(-c3ccco3)n2C)cc1OC	13	18	1	6	4
COc1c(O)c(O)c2c(=O)cc(-c3ccc(O)cc3)oc2c1OC	46*	20	14	-45	12
COc1ccc(NC(=O)c2nc3ccccc3nc2N2CCCCC2)c(OC)c1	2	1	-2	-4	3
O=C(c1cccc2ncccc12)N1CCN(c2ccnc3cc(Cl)ccc23)CC1	-71	48*	1	-1	22
COC(=O)c1ccc2c(=O)n(CCCCCC(=O)NCc3cccc(Cl)c3)c(=O)[nH]c2c1	16	65*	39*	12	-3
CCN(CC)c1ncnc2c1sc1nc(-c3ccccc3)c3c(c12)CCC3	-30	-20	-9	-4	-6
COc1ccc(CCn2c(=O)[nH]c3cc(C(=O)NCc4ccco4)ccc3c2=O)cc1OC	-3	42*	24	7	4
O=c1cc(C2CCCN(Cc3ccc(N4CCCC4)c(F)c3)C2)nc(-c2ccncc2)[nH]1 (stereo not drawn)	-1	5	-4	0	-5
O=C(c1c2c(N3CCCC3)ncnc2n2ccccc12)N1CCCC1	-25	67*	-4	-27	-16
Cc1ccnc(NC(=O)c2ccn(COc3ccc(Cl)cc3)n2)c1	15	31*	3	7	5
Cc1ccc(-c2noc(CNc3ccc(Oc4ccccc4)cc3)n2)cc1	1	79*	5	-8	3
O=C(COC(=O)C1(c2ccc(Cl)cc2)CCCC1)Nc1ccc2c(c1)OCO2	29	36*	16	15	9
CCC(C)NC(=O)c1c(O)c2cccc3c2n(c1=O)CC3 (stereo not drawn)	14	53*	2	-7	2
O=C(NCc1ccccc1)C1Cn2ccnc2C2(CCN(C(=O)Cc3ccccc3)CC2)O1 (stereo not drawn)	10	-84	-2	2	-1
O=C(O)CN1C(=O)CC2(CCC(=O)N2C(=O)c2ccc(F)cc2)C1=O (stereo not drawn)	7	-1	3	2	0
CC(c1ccccc1)n1c(-c2ccc(F)cc2)nc2c(c(=O)c3ccccc3n2C)c1=O (stereo not drawn)	10	32*	-3	8	0
O=C(Nc1ncccc1O)C1CC(=O)N(c2ccc3c(c2)OCO3)C1 (stereo not drawn)	-5	55*	-8	-3	-2
CCc1ccccc1NC(=O)CN1C(=O)CSc2ncccc21	-15	-9	-2	1	-3
Cc1nc2ccccn2c1C1(O)C(=O)Nc2c(Cl)cc(Cl)cc21 (stereo not drawn)	10	88*	0	-4	0
Cc1nn(-c2ccc(F)cc2)c(C)c1S(=O)(=O)N1CCN(c2ccccn2)CC1	21	-2	5	36*	6
COc1ccccc1NC(=O)CN1CCc2ccccc2C1	16	-1	1	5	2
CC(C)c1ccc(NC(=O)c2cc(-c3cccnc3)n[nH]2)cc1	-1	97*	7	12	2
